Here are results for 40 compounds from PubChem BioAssay (NCI).

The panel holds about 79,000 compounds, 15% with a hit somewhere; the sample as a whole holds those more often. Calls of active or inactive are those of the source. Cut-off read from the data, not from the text of the source: active = growth inhibition above about 70%; inactive = the rest.

The first experiment in a line: NCI Yeast Anticancer Drug Screen. Data for the rad50 strain (AID 155).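 Note: 0% = growth of vehicle-only cultures of the same strain.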 Particulars: S. cerevisiae rad50 strain growth inhibition; at 50.0 µM; hits give high values. The gist of the method:
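Yeast carrying a defined DNA repair defect were exposed to test compounds, and growth was compared with vehicle-treated controls to give percent inhibition.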
In the case of `O=C(NCCCCCCNC(=O)NCc1ccco1)NCc1ccco1`, the growth inhibition is -22.7% (inactive).
Same read-out and setting: to `c1ccc(COC(c2ccccc2)(c2ccccc2)c2ccccc2)cc1` belongs -0.45% (inactive); to `O=S(=O)(O)C(c1ccccc1)C(O)c1ccccc1` (stereo not given), 0.95% (inactive).
Same read-out and setting: to `Nc1nc(N)c2nc(-c3ccc(O)cc3)c(-c3ccc(O)cc3)nc2n1` belongs -15.5% (inactive).
As for `CCOCCC(=N)OCC`, the growth inhibition is 11.2% (inactive).
As for `CC(NC(=O)NCCCl)C1CC1` (stereo not given), the growth inhibition was -2.1% (inactive).
On the same count and under the same terms, next, `CC1OCC2CC3(O1)OC3C(COCC1OC3COC(C)OC4(C3)OC14)O2` (stereo not given): -7.05% (inactive).
Same read-out and setting: next, `c1ccc(-c2cc(-c3ccncc3)c(-c3ccccc3)nn2)cc1`: 7.85% (inactive); `NC(=O)NC(=O)OCCOC(=O)NC(N)=O`: -28.4% (inactive).
Regarding `NCc1cnccn1`, the growth inhibition is -7.05% (inactive).
The same measure, in the same setting: to `C=CCC(C(=C)C)(C(=O)OCC)C(=O)OCC` belongs -23.4% (inactive).
On the same count and under the same terms, to `O=C(O)C1CCC(C(=O)O)S1` (stereo not given) belongs 1.85% (inactive); to `Cc1ccc(NC(=O)Oc2ccc(C#N)cc2)cc1Cl`, 9.45% (inactive); to `CCC(=O)OC1(C(=O)OC)CCN(C)CC1`, 9.5% (inactive).
On the same count and under the same terms, to `Cc1ccc(NC(=O)C(C)S)cc1` (stereo not given) belongs 24.6% (inactive); to `Cc1ccc2cccc(OC(=O)Nc3cc(Cl)c(Cl)cc3Cl)c2n1`, -5.7% (inactive); to `CCC(=O)C(C)C1(C(=O)OC)NC(=S)NC(=O)C1C#N` (stereo not given), 5.4% (inactive).
As to `CCNC(=O)CCN(C(=O)O)S(=O)(=O)c1ccc(NC(=O)c2ccccc2)cc1`, the growth inhibition is -23.2% (inactive).
As to `Cc1cnc(-c2ccccc2)o1`, the growth inhibition is 8.7% (inactive).
Same read-out and setting: to `C=CCCCCCCCCC(=O)NCC1CCCCO1` (stereo not given) belongs 2.8% (inactive); to `N#C/C(=C\c1ccc(C#N)cc1)C(=O)O`, -16.6% (inactive); to `CCOC(=O)C(NC(=O)Cc1ccccc1)C(=O)OCC`, 10.8% (inactive).
The same measure, in the same setting: next, `Cc1ccc2c(c1)C(c1ccccc1)(c1ccccc1)OC2`: 8.65% (inactive); `N#CCCN(CCC#N)c1ccc(/C=C2\N=C(CN3C(=O)c4ccccc4C3=O)OC2=O)cc1`: -20.1% (inactive).
`c1ccnnc1`: the growth inhibition is 15.9% (inactive).
The same measure, in the same setting: next, `CCc1ccc(O[Si](C)(C)C)cc1`: 5.35% (inactive); `c1ccc(SCCP(CCP(c2ccccc2)c2ccccc2)c2ccccc2)cc1` (stereo not given): 34.9% (inactive); `C/C(N=NS(=O)(=O)c1ccc(C)cc1)=C1\C=CC=CN1O`: -15.9% (inactive).
Regarding `Cc1c(C(=O)O)[nH]c(=O)[nH]c1=O`, the growth inhibition is 9.1% (inactive).
On the same count and under the same terms, to `COC(=O)c1sc(C(=O)OC)c2c1CSC2` belongs -6% (inactive).
For `c1ccc(Cn2cccc2N=Nc2ccccc2)cc1`, the growth inhibition was 26.4% (inactive).
Still for that read-out and setting: next, `O=COCCc1ccccc1`: -17.9% (inactive); `O=C(O)CCc1ccc(NC(=O)CCl)cc1`: 4.05% (inactive); `O=C(/C=C/c1ccccc1)NC1C=Nc2ccc(Cl)cc2NC1=O` (stereo not given): 39% (inactive).
Same read-out and setting: to `C/C=C/c1ccc(O)c(OC)c1` belongs 13.1% (inactive).
The same measure, in the same setting: to `O=C(O)/C(=C/c1ccccc1)c1ccccc1` belongs -9.3% (inactive); to `O/N=C1/CCCCc2ccccc21`, -13.4% (inactive).
On to `Cn1c(=O)c2c(nc(C(=N)SCC(=O)O)n2C)n(C)c1=O`, for which the growth inhibition was 3.1% (inactive).
On the same count and under the same terms, to `Cc1nc2c(cc1C(=O)N/N=C/c1ccc([N+](=O)[O-])cc1)c(=O)n(C)c(=O)n2C` belongs -33.4% (inactive); to `Cc1cccnc1C(=O)O.[Cu+2]`, -9.55% (inactive).

The next experiment in a line: NCI Yeast Anticancer Drug Screen. Data for the mec2-1 strain (AID 157). Conditions: S. cerevisiae mec2-1 strain, at 50.0 µM, hits give high values. The method, boiled down: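 Cells of the genetically defined mec2-1 yeast strain are incubated with test compound. Inhibition of growth is calculated against vehicle-treated controls.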
For `O=C(NCCCCCCNC(=O)NCc1ccco1)NCc1ccco1`, the growth inhibition was -28.2% (inactive).
Consider `c1ccc(COC(c2ccccc2)(c2ccccc2)c2ccccc2)cc1`, for which the growth inhibition is -2.2% (inactive).
In the case of `O=S(=O)(O)C(c1ccccc1)C(O)c1ccccc1` (stereo not given), the growth inhibition was -8.95% (inactive).
As for `Nc1nc(N)c2nc(-c3ccc(O)cc3)c(-c3ccc(O)cc3)nc2n1`, the growth inhibition is -4% (inactive).
The same measure, in the same setting: to `CCOCCC(=N)OCC` belongs -4.7% (inactive); to `CC(NC(=O)NCCCl)C1CC1` (stereo not given), 0% (inactive); to `CC1OCC2CC3(O1)OC3C(COCC1OC3COC(C)OC4(C3)OC14)O2` (stereo not given), -25.3% (inactive).
Consider `c1ccc(-c2cc(-c3ccncc3)c(-c3ccccc3)nn2)cc1`, for which the growth inhibition was 7.8% (inactive).
Still for that read-out and setting: to `NC(=O)NC(=O)OCCOC(=O)NC(N)=O` belongs -11.7% (inactive).
`NCc1cnccn1`: the growth inhibition was 10.6% (inactive).
On the same count and under the same terms, next, `C=CCC(C(=C)C)(C(=O)OCC)C(=O)OCC`: -24.6% (inactive).
Same read-out and setting: to `O=C(O)C1CCC(C(=O)O)S1` (stereo not given) belongs -10.4% (inactive); to `Cc1ccc(NC(=O)Oc2ccc(C#N)cc2)cc1Cl`, 5.85% (inactive).
Still for that read-out and setting: next, `CCC(=O)OC1(C(=O)OC)CCN(C)CC1`: 2.95% (inactive); `Cc1ccc(NC(=O)C(C)S)cc1` (stereo not given): 11.6% (inactive); `Cc1ccc2cccc(OC(=O)Nc3cc(Cl)c(Cl)cc3Cl)c2n1`: -17.8% (inactive).
With `CCC(=O)C(C)C1(C(=O)OC)NC(=S)NC(=O)C1C#N` (stereo not given), the growth inhibition is -4.75% (inactive).
Still for that read-out and setting: next, `CCNC(=O)CCN(C(=O)O)S(=O)(=O)c1ccc(NC(=O)c2ccccc2)cc1`: -14.8% (inactive).
For the compound `Cc1cnc(-c2ccccc2)o1`, the growth inhibition is 5.4% (inactive).
The same measure, in the same setting: next, `C=CCCCCCCCCC(=O)NCC1CCCCO1` (stereo not given): -0.5% (inactive); `N#C/C(=C\c1ccc(C#N)cc1)C(=O)O`: -3.1% (inactive); `CCOC(=O)C(NC(=O)Cc1ccccc1)C(=O)OCC`: 10.3% (inactive).
Consider `Cc1ccc2c(c1)C(c1ccccc1)(c1ccccc1)OC2`, for which the growth inhibition was 41.4% (inactive).
Turning to `N#CCCN(CCC#N)c1ccc(/C=C2\N=C(CN3C(=O)c4ccccc4C3=O)OC2=O)cc1`, the growth inhibition was 4.25% (inactive).
`c1ccnnc1`: the growth inhibition is -29% (inactive).
The same measure, in the same setting: to `CCc1ccc(O[Si](C)(C)C)cc1` belongs 3.25% (inactive); to `c1ccc(SCCP(CCP(c2ccccc2)c2ccccc2)c2ccccc2)cc1` (stereo not given), 2.6% (inactive).
In the case of `C/C(N=NS(=O)(=O)c1ccc(C)cc1)=C1\C=CC=CN1O`, the growth inhibition is -14.7% (inactive).
On the same count and under the same terms, to `Cc1c(C(=O)O)[nH]c(=O)[nH]c1=O` belongs -20.4% (inactive); to `COC(=O)c1sc(C(=O)OC)c2c1CSC2`, 5.35% (inactive); to `c1ccc(Cn2cccc2N=Nc2ccccc2)cc1`, 2.8% (inactive).
Same read-out and setting: next, `O=COCCc1ccccc1`: -6.2% (inactive); `O=C(O)CCc1ccc(NC(=O)CCl)cc1`: 14.6% (inactive).
Still for that read-out and setting: next, `O=C(/C=C/c1ccccc1)NC1C=Nc2ccc(Cl)cc2NC1=O` (stereo not given): 53.7% (inactive); `C/C=C/c1ccc(O)c(OC)c1`: -11.6% (inactive).
In the case of `O=C(O)/C(=C/c1ccccc1)c1ccccc1`, the growth inhibition is -45% (inactive).
Same read-out and setting: to `O/N=C1/CCCCc2ccccc21` belongs 0.95% (inactive); to `Cn1c(=O)c2c(nc(C(=N)SCC(=O)O)n2C)n(C)c1=O`, 16.4% (inactive).
Same read-out and setting: next, `Cc1nc2c(cc1C(=O)N/N=C/c1ccc([N+](=O)[O-])cc1)c(=O)n(C)c(=O)n2C`: -21.8% (inactive); `Cc1cccnc1C(=O)O.[Cu+2]`: -0.45% (inactive).
